# High-throughput results (PubChem)
# D3 antag – antagonists of human D3 dopamine receptor. P35462. D3R cells, DiscoveRx beta-arrestin luminescence, antagonist mode; stronger effect = lower value. max response, negative = inhibition, %. actives 2.5% (n = 360,000); in the data active means max response below about -50%; inconclusive means no clear call, values can overlap the other calls; further: on the % scale 0 is the no-effect control and ±100 the full control effect
# Target sequence (P35462 whole entry, looked up): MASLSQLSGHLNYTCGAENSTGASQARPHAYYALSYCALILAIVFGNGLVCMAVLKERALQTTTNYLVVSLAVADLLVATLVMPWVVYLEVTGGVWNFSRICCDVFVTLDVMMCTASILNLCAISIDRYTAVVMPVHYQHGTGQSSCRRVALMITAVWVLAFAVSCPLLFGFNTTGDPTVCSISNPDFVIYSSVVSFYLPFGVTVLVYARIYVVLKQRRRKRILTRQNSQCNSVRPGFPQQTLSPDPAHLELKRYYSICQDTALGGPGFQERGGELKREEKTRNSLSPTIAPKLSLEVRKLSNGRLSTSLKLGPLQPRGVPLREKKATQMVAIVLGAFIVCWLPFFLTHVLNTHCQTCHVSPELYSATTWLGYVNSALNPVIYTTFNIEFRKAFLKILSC
#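 Cells expressing the human receptor were seeded at 1500 cells/well, incubated overnight at 37 degrees C in 5% CO2, then exposed to library compounds with dopamine controls for 90 minutes at 37 degrees C before luminescent detection.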
# Integrin act MD – activators of alpha7 integrin expression for muscular dystrophy | AID 624291 | actives 0.064% (n = 350,000) | Potency, µM (titrated, usually from 38.3 µM), inactives show at the highest dose activation, usual class: activators | alpha7betagal myoblasts, beta-gal FDG fluorescence, 48 h;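 further: potency means the concentration at half of the fitted maximal effect; 100% = response of the positive control SU9516; nearly all actives have a fitted effect of over 60% in size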
#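 Alpha7betagal+/- myoblasts (passage 13) were plated 16-24 hr, then exposed to compounds (1:260 dilution of DMSO stock) for 48 hours at 37C. After MPER lysis, β-galactosidase reporter activity was read as FDG fluorescence (ex 480/em 540) after 30 minutes.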
# ATXN2 expr inh – inhibitors of ATXN2 expression; HEK-293 ATXN2-luciferase reporter, luminescence, 24 h; Potency, µM (titrated, usually from 57 µM), for inactives: at the highest dose activity change, negative = inhibition, usual class: inhibitors; actives 0.72% (n = 360,000); further: potency means the concentration at half of the fitted maximal effect; on the % scale 0 is the no-effect control and ±100 the full control effect; nearly all actives have a fitted effect of over 55% in size
#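 qHTS (up to 57 uM final) was run with 24 h compound exposure of reporter cells at 37 °C. Each well was multiplexed: SteadyGlo luminescence measured ATXN2-luciferase expression after a fluorogenic Gly-Phe-AFC viability readout (25 uM final).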
# D3 ag – agonists of human D3 dopamine receptor | P35462 | D3R DiscoveRx beta-arrestin cells, luminescence, 90 min | max activation, % | actives 0.58% (n = 410,000) | AID 652048; in the data active means max activation above about 30%; further: 0% is about no effect
#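 Cells at 1500/well, incubated overnight, then treated with pinned compounds (dopamine as control) for 90 min at 37 degrees C. DiscoveRx reagent added for 30 - 60 minutes at room temperature; luminescence read.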
# S2 tox – reduces viability in counter-screen for ATXN expression inhibitors. S2 cells (HEK-293 line with an ATXN2-luciferase reporter) viability, CellTiter-Fluor protease fluorescence, 24 h. Potency, µM (highest dose often 56.7 µM), usual class: cytotoxic. actives 0.49% (n = 400,000); further: potency means the concentration at half of the fitted maximal effect; nearly all actives have a fitted effect of over 40% in size
# IL1B secr inh – blocks inflammasome-driven IL-1 beta release. actives 4.7% (n = 360,000). THP-1 LPS/ATP IL-1B secretion, AlphaLISA, 16 h; stronger effect = lower value. AID 743279. activity change, % at 57.5 µM; in the data active means activity change below about -50%; inconclusive means mostly about -30% to -49%; further: on the % scale 0 is the no-effect control and ±100 the full control effect
#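 Secreted IL-1B measured by AlphaLISA bead assay after 16 h compound exposure of THP-1 cells; compounds (final up to 57.5 uM) added 1 h before LPS (250 ng/mL) and ATP (1.25 mM) stimulation; lower signal means less secretion.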
# The depositor's hits bear a star; i = inactive; ? = inconclusive; . = no result given; ! = a repeat was not active; [ ] = remark or other dose. Hits are enriched below; roughly 7% of the tested compounds scored in any of these assays. Unless noted, the call rests on the fitted dose curve; in most records, active means well fitted curve in the direction sought with a large enough effect; inconclusive means small, poorly fitted or top-dose-only effect, or another doubt; inactive means no such curve, though single readings can be large; an effect the other way counts as inactive or inconclusive.
SMILES,D3 antag,Integrin act MD,ATXN2 expr inh,D3 ag,S2 tox,IL1B secr inh
COc1cccc(CN2CCN(Cc3cc(OC)c(OC)c(OC)c3)CC2)c1OC,-22,-22%,-7%,-8,i,23
CCCc1ccc(C(=O)O/N=C(\N)c2ccccn2)cc1,-21,-29%,?,-15,i,-58*
Cn1ccc(C(=O)Nc2cccnc2Cl)n1,6,10µM*,7%,8,i,-70*
COc1ccc(Nc2nc(NCc3cccs3)nc3ccsc23)cc1OC,62,.,-26%,3,?,-87*
Cc1ccc(-n2c(=O)cc(N3CCN(C(=O)c4ccco4)CC3)[nH]c2=O)cc1,-2,30%,-7%,-4,i,3
CCOC(=O)C1CCN(C(c2ccc(SC)cc2)c2c(O)cc(C)n(Cc3ccco3)c2=O)CC1 (stereo not given),.,.,.,-9,.,.
O=C(CCC(=O)N1CCOc2ccc(Cl)cc21)NCc1ccccc1,?,-5%,-3%,-14,i,-4
CN(CC(=O)Nc1ccc(F)cc1)C(=O)COc1ncnc2ccccc12,13,-5%,6%,2,i,3
Cc1ccc(OCC(O)Cn2c(=N)n(CCN3CCCCC3)c3ccccc32)cc1 (stereo not given),-63*,-70%,25µM*,-10,?,-50*
Clc1ccc2c(c1)C1CC2CCN1Cc1ccccc1 (stereo not given),?,-10%,0%,-51,i,29
Cc1sc2ncnc(Sc3nnnn3-c3ccc(Cl)cc3)c2c1C,?,-62%,?,-1,?,-70*
c1coc(-c2nnc3sc(Cc4cccs4)nn23)c1,-4,21%,1%,8,i,-4
O=C(Nc1ccccc1)c1cc(C2CCCCN2C(=O)c2ccccc2)on1 (stereo not given),-11,.,-18%,-8,i,18
Clc1ccc(CN2CCC(Cc3ccccc3)CC2)cc1,-96*,-8%,-37%,-12,i,-96*
Cc1cccc(N2CCN(C(=O)c3ccc(CS(=O)c4cccc(Cl)c4)o3)CC2)c1C (stereo not given),.,.,.,-12,.,.
COc1ccc(CCC(C)NCc2ccc(Cl)c(Cl)c2)cc1 (stereo not given),-55*,-54%,-25%,-17,i,-3
COc1ccc(C(C)(O)c2nc(-c3csc4ccccc34)cs2)cc1 (stereo not given),22,.,12%,-3,i,54
Cc1cccc(OCC(=O)Nc2ccc(N3CCN(C(=O)c4ccccc4)CC3)cc2)c1,23,-17%,-30%,2,?,-68*
Cc1sc2ncnc(N3CCC(C(=O)N(C)CC(=O)Nc4ccc(Cl)c(C(F)(F)F)c4)CC3)c2c1C,8,-71%,?,10,?,-55*
CCCOc1ccc(-c2nnn(CC(=O)c3ccc4c(c3)OCCO4)n2)cc1,15,-15%,-13%,29,i,1
CN(C)C(=S)NC(=O)C(c1ccccc1)c1ccccc1,5,15%,3%,0,i,-16
CN(c1ccccc1)S(=O)(=O)c1ccc(C(=O)NCc2ccc(F)cc2)cc1,-29,8%,-15%,-3,i,-51*
Cc1cc(C)cc(N(CC(=O)Nc2ccc(C)cc2Cl)S(=O)(=O)c2c(C)[nH]c(=O)[nH]c2=O)c1,-3,-9%,-7%,5,i,11
CSc1ccccc1C(=O)C1CCCN(Cc2cnn(-c3ccccc3)c2)C1 (stereo not given),-76*,-40%,-34%[11.3 µM],-17,i,-4
CCCCC(=O)Nc1ccccc1CC,-65*,13%,5%,-15,i,-1
SMILES,D3 antag,Integrin act MD,ATXN2 expr inh,D3 ag,S2 tox,IL1B secr inh
COc1ccc(-c2cc(C3CCN(C(=O)OC(C)(C)C)CC3)[nH]n2)cc1,-4,?,-28%,-6,i,-84*
Cc1cc(C(=O)NNC(=O)CCCCC(=O)NNC(=O)c2cc(C)[nH]n2)n[nH]1,12,32%,-3%,5,i,19
CC(C)CCNc1nc2c(c(=O)n(Cc3cccc(F)c3)c(=O)n2C)n1C,27,-27%,-20%,8,i,-19
CCCOc1ccc(-c2c(C(=O)N/N=C/c3ccc(OCC)cc3)nnn2-c2nonc2N)cc1,-6,-7%,-2%,-3,i,23
COc1ccc(OC)c(NC(=O)CNC(=O)c2cccs2)c1,-9,4%[7.66 µM],7%,1,i,9
N#C/C(=C/c1ccc(N2CCCCCC2)o1)c1ccc(Cl)cc1,-64*,-65%,?,-26,?,-102*
COc1ccc(/C=N/N(c2ccccc2)c2ccccc2)cc1O,0,-36%,-13%,0,i,-25
COc1ccc2sc(-c3ccc(SC)cc3)c(C#CCO)c2c1,112,-30%,6%,62*,i,7
O=[N+]([O-])c1ccc(N/N=C/C=C/c2ccco2)cc1,-57*,1%,.,-20,i,22
CNC[C@H](O)c1cccc(O)c1,-14,.,-30%,45*!,i,-11
Clc1ccc(OCCOCCN2CCc3ccccc3C2)c(Cl)c1,-74*,7%,-21%,-33,i,-82*
COc1ccc(-c2cc(NC=O)c3ncc(-c4cccc(C(F)(F)F)c4)n3c2)cc1OC,-24,.,?,0,?,-63*
Cc1ccccc1CNC(=O)c1ccccc1SCC(=O)NCc1ccco1,3,-18%,5%,-8,i,-12
O=C(c1ccc2c(=O)n(Cc3ccccc3)c(=S)[nH]c2c1)N1CCOCC1,6,-11%,-7%,1,i,38
COc1ccc(-c2nc3ccccc3c(=O)n2CCOc2cccc(C)c2C)cc1,2,-9%,2%,0,i,12
O=C(Nc1nnc(S(=O)(=O)N2CCCc3ccccc32)s1)c1ccccc1Cl,.,.,5%,-2,i,.
